# Screening results: PubChem, National Center for Advancing Translational Sciences (NCATS)
# WRN helicase inh-1: WRN helicase (human) inhibition | Q14191 | WRN helicase unwinding, fluorescent forked duplex, kinetic | Potency, µM (series often up to 114 µM), inactives show at the highest dose activity change, negative = inhibition, hits mostly inhibitors | 360,000 compounds, 0.46% hits | AID 651768; further: on the % scale 0 is the no-effect control and ±100 the full control effect; nearly all actives have a fitted effect of over 55% in size
#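 Kinetic red-fluorescence monitoring (525/598 nm) tracks WRN helicase activity after 100 nM fluorophore-quencher forked duplex and 2 mM ATP are added to 20 nM enzyme pretreated 15 min at room temperature with compound.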
# Pol kappa inh-1: DNA polymerase kappa (human) inhibition | Q9UBT6 | purified Pol kappa, fluorescent DNA synthesis assay, 10 min | Potency, µM (highest dose often 107 µM), inactives show top-dose activity, negative = inhibition, hits mostly inhibitors | 400,000 compounds, 0.53% hits | AID 588579; further: on the % scale 0 is the no-effect control and ±100 the full control effect
#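 Kinetic fluorescence readout at 0 and 10 min followed reaction start with substrate at 50 nM final. Beforehand, enzyme (10 nM Pol kappa) stood 15 min with compound at room temperature; buffer-only wells were negative controls.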
# Pol eta inh-1: DNA polymerase eta (human) inhibition; Q9Y253; recombinant Pol eta, fluorescent DNA replication assay; Potency, µM (top dose mostly 114 µM), without a hit: top-dose activity change, negative = inhibition, most hits filed as inhibitors; 390,000 compounds, 1.2% hits; further: on the % scale 0 is the no-effect control and ±100 the full control effect
#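 Fluorescent replication assay: 50 nM final substrate added after a 15 min room-temperature compound preincubation with 10 nM enzyme. Signal taken at 0 min and again at 10 min.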
# POLB inh: DNA polymerase beta (human) inhibition; Pol beta primer extension/strand displacement, fluorescence kinetic; Potency, µM (series often up to 114 µM), for inactives: at the top dose activity change, negative = inhibition, actives largely listed as inhibitors; 340,000 compounds, 1.3% hits; further: on the % scale 0 is the no-effect control and ±100 the full control effect
#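 Preincubation: enzyme (10 nM) with compound, 15 min, RT. Reaction: substrate added to 50 nM final. Reads: 0 and 10 min. Analysis: normalized, Hill fit.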
# POLI inh: inhibitors of human DNA polymerase iota | AID 588590 | Pol iota fluorescent replication assay, 10 min | 390,000 compounds, 1% hits | Potency, µM (doses to about 115 µM), for inactives: at the highest dose activity, negative = inhibition, most hits filed as inhibitors | Q9UNA4
#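 Fluorescent replication assay read twice, at 0 min and 10 min after adding 50 nM (final) substrate. Enzyme (10 nM) and compounds were first incubated 15 min at room temperature; enzyme-free buffer wells were negative controls.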
# FEN1 inh-1: blocks human flap endonuclease 1 | Recombinant FEN1 flap cleavage, fluorescence, 15 min | Potency, µM (titrated, usually from 114 µM), inactives show top-dose activity change, negative = inhibition, hits mostly inhibitors | 390,000 compounds, 0.35% hits | AID 588795; further: on the % scale 0 is the no-effect control and ±100 the full control effect; nearly all actives have a fitted effect of over 65% in size
#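 Reaction started by adding substrate (50 nM final) to 10 nM enzyme after 15 min room-temperature compound preincubation. Reads at 0 and 15 min, with data normalized and fitted to a four-parameter Hill equation.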
# Pol iota confirm: Inhibitors of human DNA polymerase iota, confirmation; shares compounds with Pol kappa inh-1; Pol iota primer extension, TAMRA/BHQ fluorescence; Potency, µM, usual class: inhibitors; 1,500 compounds, 77% hits; AID 720496
# Pol kappa inh-2: confirmation of human DNA polymerase kappa inhibitors; shares compounds with Pol eta inh-1; purified Pol-kappa, fluorescent strand-displacement substrate; Potency, µM, usual class: inhibitors; 920 compounds, 76% hits; AID 720501
# Pol eta inh-2: confirmation of human DNA polymerase eta inhibitors; Pol eta primer extension, TAMRA/BHQ fluorescence, 10 min; Potency, µM, actives largely listed as inhibitors; 2,600 compounds, 64% hits; shares compounds with Pol eta inh-1
# FEN1 inh-2: confirmation of human FEN1 inhibitors; shares compounds with FEN1 inh-1; AID 720498; Potency, µM, usual class: inhibitors; FEN1 flap cleavage, TAMRA/BHQ2 fluorogenic DNA substrate; 880 compounds, 79% hits; further: nearly all actives have a fitted effect of over 60% in size
# WRN helicase inh-2: confirmation of human WRN helicase inhibitors; 610 compounds, 63% hits; Potency, µM (top dose mostly 57.1 µM), inactives show at the highest dose activity, negative = inhibition, most hits filed as inhibitors; shares compounds with WRN helicase inh-1; WRN helicase DNA unwinding, fluorescence kinetic; further: nearly all actives have a fitted effect of over 65% in size
# TO displacement: binds DNA, flagged in WRN inhibitor counterscreen; Potency, µM (titrated, usually from 57.1 µM), for inactives: at the top dose activity change, negative = inhibition, actives largely listed as inhibitors; 610 compounds, 10% hits; shares compounds with WRN helicase inh-1; thiazole orange DNA binding displacement, fluorescence;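 further: drop in dye fluorescence marks compound binding to DNA; on the % scale 0 is the no-effect control and ±100 the full control effect; nearly all actives have a fitted effect of over 60% in size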
# BLM helicase inh: blocks human BLM helicase in WRN counterscreen | shares compounds with WRN helicase inh-1 | Recombinant BLM helicase DNA unwinding, red fluorescence | Potency, µM (titrated, usually from 57.1 µM), for the others: at the top dose activity change, negative = inhibition, most hits filed as inhibitors | 610 compounds, 60% hits | AID 720503; further: nearly all actives have a fitted effect of over 60% in size
# Active calls of the source: *; i = inactive; u = inconclusive; x = no result given; [ ] = dose if it differs, or a comment. Hits are enriched below; roughly 2.4% of the tested compounds scored in any of these assays. The call rests on the fitted dose curve; in most records, active means well fitted curve in the direction sought with a large enough effect; inconclusive means small, poorly fitted or top-dose-only effect, or another doubt; inactive means no such curve, though single readings can be large; an effect the other way counts as inactive or inconclusive. Potency means the concentration at half of the fitted maximal effect.
SMILES,WRN helicase inh-1,Pol kappa inh-1,Pol eta inh-1,POLB inh,POLI inh,FEN1 inh-1,Pol iota confirm,Pol eta inh-2,FEN1 inh-2,WRN helicase inh-2,TO displacement,BLM helicase inh,others
CCc1ccc(NC(=O)Nc2cn(C)c(=O)c3ccccc23)cc1,x,-20%[60.1 µM],-5%,-18%,u,-2%,x,x,x,x,x,x,
CSc1ccc(/C=N/Nc2cccc(C(=O)O)c2)cc1,11µM*,7.9µM*,1.1µM*,2µM*,2.2µM*,22µM*,2.7*,2.1*,43*,4.8µM*,u,3µM*,
CCCC(=O)NC1=C(Cl)C(=O)c2ccccc2C1=O,25µM*,-6%,u,x,6.3µM*,-33%,67*,x,x,-17%,4.8µM*,24µM*,
CC(=O)C[C@H](c1ccc([N+](=O)[O-])cc1)c1c(O)c2ccccc2oc1=O,x,1%[19.4 µM],x,x,x,x,x,x,x,x,x,x,
COCC(=O)Nc1sc2c(c1C(=O)OC)C(C(=O)OC)CC2 (centres undefined),15%,-3%,0%,19%,37%,-2%,x,x,x,x,x,x,
O=C(O)Cc1ccc(N=Nc2c(O)c(C(=O)O)cc3ccccc23)cc1,25µM*,u,7.1µM*,32µM*,7.9µM*,50µM*,21*,21*,67*,19µM*,u,17µM*,
COc1ccc(S(=O)(=O)N(C)C)cc1NC(=O)Cc1ccc(S(=O)(=O)N2CCOCC2)s1,1%,-4%,4%,x,-4%,-1%,x,x,x,x,x,x,
CN1/C(=C\C=C2/SC(=S)N(CC(=O)O)C2=O)C(C)(C)c2ccccc21,50µM*,u,45µM*,40µM*,x,u,38*,34*,85*,22µM*,i,22µM*,Pol kappa inh-2=34*
